Measurements published in PubChem BioAssay (NCATS).
Inconclusive results are not listed. Calls of active or inactive are those of the source. The call rests on the fitted dose curve; in most records, active means well fitted inhibition curve with a large enough effect; inconclusive means small, poorly fitted or top-dose-only effect; inactive means flat fitted curve, though single readings scatter.

Columns and labels:
[1] = Drug repurposing screens with cells derived from glioblastoma tumor samples (AID 1345199); conditions: GBM patient neurospheres viability, ATP luminescence, 48 h; further: nearly all actives have a fitted effect of over 40% in size
Summary of the method: (§1)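 Primary testing used CD133+ neurospheres from four GBM patients, seven concentrations, 48 h exposure and ATP-based viability; confirmation added three slower-growing patient lines.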

astro = control astrocytes; experiment: as above; conditions: viability, ATP luminescence, 48 h; series mostly up to 45.9 µM
Summary of the method: as §1

[2] = at 45.9 µM (top of the series), tumour line B
[3] = at 45.9 µM (top of the series), tumour line D
[4] = at 46 µM (top of the series), tumour line A
[5] = at 46.1 µM (top of the series), tumour line C
[6] = at 20 µM (top of the series), tumour line C
[7] = at 21.2 µM (top of the series), tumour line B
[8] = at 21.2 µM (top of the series), tumour line D
[9] = at 21.3 µM (top of the series), tumour line A
On the % scale 0 is the no-effect control and ±100 the full control effect; potency means the concentration at half of the fitted maximal effect.

Compound | activity, negative = cell killing [1, 2] | activity, negative = cell killing [1, 3] | activity, negative = cell killing [1, 4] | activity, negative = cell killing [1, 5] | Potency (astro) | activity, negative = cell killing [1, 6] | activity, negative = cell killing [1, 7] | activity, negative = cell killing [1, 8] | activity, negative = cell killing [1, 9] | Potency ([1]; tumour line A)
CC(CC=O)CCCC(C)(C)O (stereo not given) | -11.5% (inactive) | -18.7% (inactive) | -27.2% (inactive) | -24.1% (inactive) | inactive |  |  |  |  | 
O[C@@H]([C@H](O)[C@H](O)CBr)[C@H](O)CBr | -6.4% (inactive) | -10.8% (inactive) | -25.7% (inactive) | 4.72% (inactive) | inactive |  |  |  |  | 
CCN(CC)CCOC[C@H]1O[C@@H](O)[C@H](OCCN(CC)CC)[C@@H](O)[C@@H]1O | -9.61% (inactive) | -16.5% (inactive) | -26.4% (inactive) | -24.8% (inactive) | inactive |  |  |  |  | 
C/C=C/C=C/C(=O)O | 2.26% (inactive) | -15.1% (inactive) | -7.83% (inactive) | -7.57% (inactive) | inactive |  |  |  |  | 
CC(C)c1ncc([N+](=O)[O-])n1C | -8.02% (inactive) | -13.9% (inactive) | -13.9% (inactive) | -14.5% (inactive) | inactive |  |  |  |  | 
Nc1nc(/C(=C/CC(=O)O)C(=O)N[C@@H]2C(=O)N3C(C(=O)O)=CCS[C@H]23)cs1 | -0.0909% (inactive) | -11.4% (inactive) | 12.2% (inactive) | 20.6% (inactive) | inactive |  |  |  |  | 
C[S+](C)CCC(N)C(=O)O (stereo not given) | -1.5% (inactive) | -4.21% (inactive) | -14.6% (inactive) | -27.3% (inactive) | inactive |  |  |  |  | 
CCCOc1cc(N)ccc1C(=O)OCCN(CC)CC |  |  |  |  | inactive | 3.99% (inactive) | -3.15% (inactive) | -24.1% (inactive) | 3.16% (inactive) | 
NS(=O)(=O)c1cc2c(cc1Cl)NC(Cc1ccccc1)NS2(=O)=O (stereo not given) | 4.57% (inactive) | 9.26% (inactive) | -28.7% (inactive) | 0.872% (inactive) | inactive |  |  |  |  | 
CC1(C)[C@@H]2CC[C@@]1(C)[C@H](OC(=O)CSC#N)C2 | -7.75% (inactive) | -12% (inactive) |  | 23.1% (inactive) | inactive |  |  |  |  | 35.5 µM (active)
O=C(O)c1cc(O)c2c(c1)[C@H]([C@H]1c3cc(C(=O)O)cc(O)c3C(=O)c3c(O[C@@H]4O[C@H](CO)[C@@H](O)[C@H](O)[C@H]4O)cccc31)c1cccc(O[C@@H]3O[C@H](CO)[C@@H](O)[C@H](O)[C@H]3O)c1C2=O | -24.5% (inactive) | -3.04% (inactive) | -24% (inactive) | -0.084% (inactive) | inactive |  |  |  |  | 
CCCCCCCCCCCCOCCCN | -9.11% (inactive) | 2.93% (inactive) | -39.4% (inactive) | -14.6% (inactive) | inactive |  |  |  |  | 
Nc1nc2c(c(=O)[nH]1)N(C=O)C(CNc1ccc(C(=O)N[C@@H](CCC(=O)O)C(=O)O)cc1)CN2 (stereo not given in full) |  |  |  |  | inactive | -2.81% (inactive) | -5.52% (inactive) | -5.96% (inactive) | -10.3% (inactive) | 
NC(=O)OC[C@@H]1[C@H](NC(=O)/C(=N\OCC(=O)O)c2csc(N)n2)C(=O)N1S(=O)(=O)O | 5.57% (inactive) | 5.27% (inactive) | -4.61% (inactive) | -1.35% (inactive) | inactive |  |  |  |  | 
NC[C@H]1O[C@H](O[C@H]2[C@H](O)[C@@H](O[C@H]3O[C@H](CO)[C@@H](O)[C@H](N)[C@H]3O)[C@H](N)C[C@@H]2N)[C@H](N)C[C@@H]1O |  |  |  |  | inactive | 1.26% (inactive) | -9.72% (inactive) | -3.61% (inactive) | -18.4% (inactive) | 
